These results are taken from paper PMC12136788.

B1: chr11:46383557:46383658:+|3pUTR|ENSG00000110492|msi1_unk|FALSE|overlapping (ssRNA)
RNA: GGGAGUUCUACAGUCCGACGAUCCCACGCCCUCCCUCUCCCAGGCCCGAGAUGUGACCCACCAGUGCCUUCUGUCUGCUCGUUAGCUUUAAUCAAUCAUGCCCUGCCUUGUCCCUCUCACUCCCCAGCCCCACCCCUAAGUGCCAACAGAGGAUUGAGCAUCA
B2: chr8:65707876:65707977:+|CDS|ENSG00000066855|unk|FALSE|unique (ssRNA)
RNA: GGGAGUUCUACAGUCCGACGAUCCCUGCUGCCCUCAUAGCAGAGGCUCUGAAAAAGAAAUUUGCUUAUCGGUAUCGAAGUGAUAGCCAAGAUGAAGUUGAAAAAGGAAUUCCAAAGUCUGAAUCAGAGGCCACCUCAGAGAGACAACAGAGGAUUGAGCAUCA
B3: chr20:11926050:11926151:+|3pUTR|ENSG00000132640|msi1|FALSE|unique (ssRNA)
RNA: GGGAGUUCUACAGUCCGACGAUCAUGAAAUGGAAUGAAGGCUAAUAUGCUUGCUUUAUUUACUUUUGUAAUCUUGGAUUUUGUAGCUUUUAAAACUAGAAACCAUUGUUCUAACAAAGCAGGCAACUUUAUUCUAUAAACACACAACAGAGGAUUGAGCAUCA
B4: chr10:92030471:92030572:+|3pUTR|ENSG00000095564|unk|FALSE|unique (ssRNA)
RNA: GGGAGUUCUACAGUCCGACGAUCUAUUUUUUUAUUAACUAUUUAUUUGCUAGUUCCAUAAACCAGCUCUUUAACAUAGCUUAUAGUAAUUGAUAUUUUCUUAGAAUAAGUACAGAGCAAUAUAUCAUUAAAGGGCUAUGAAGGCAACAGAGGAUUGAGCAUCA
B5: chr10:92030471:92030572:+|3pUTR|ENSG00000095564|unk|total|mutant (ssRNA)
RNA: B4 RNA with U50C, A51C, U76C, A77C, U83C, A84C, U101C, A102C
B6: ENSG00000107863:be:win_551|CDS|ENSG00000107863|bound_else_gene|NA|bound_elsewhere_windowed (ssRNA)
RNA: GGGAGUUCUACAGUCCGACGAUCAAGGCAACGAAGCUUAUAGCGGCAAUGCCCGCAAUAUACCUGAACCUCCACCAAUCUGCUAUCCCUGGCUGCCAUCUGCCCCAUCAGCCAUGGCACAGCCAGUUGAAAUAUCUCCUCCUGCAACAGAGGAUUGAGCAUCA
B7: chr4:124666837:124666938:-|3pUTR|ENSG00000151458|msi1|total|mutant (ssRNA)
RNA: GGGAGUUCUACAGUCCGACGAUCAAUGAUUUCUUGGCAGUUUAAAAAAAAUAUUUUACCGCCGUUCCGGGAGCUGCUUUAAGCCGUUUAAAUCUGGAUUUUCCCAGCCGAAUUCUUCUCAUCUCUGGCUAAACAUGUCAGAACCAACAGAGGAUUGAGCAUCA
B8: chr4:124666837:124666938:-|3pUTR|ENSG00000151458|msi1|FALSE|unique (ssRNA)
RNA: B7 RNA with C58U, C59A, C61U, C62A, C66U, C67A, C83U, C84A, C107U, C108A
B9: chr3:10101824:10101929:+|3pUTR|ENSG00000144554|unk|FALSE|unique (ssRNA)
RNA: GGGAGUUCUACAGUCCGACGAUCAAAAUCUCUGAGUCAUGAUUCUGGACUUUGGGAGCUAGUUUUGAAACUCUGAUUUAUUGUAGAACUUAGGCUUGUACCAAUUUUACAAAUAAAUUCUGUUCUAAGUUCUGCCUCAGUUGCCAACAGAGGAUUGAGCAUCA
B10: ENSG00000066933:stop:overlap|stop_codon|ENSG00000066933|stop_codon|NA|stop_codon (ssRNA)
RNA: GGGAGUUCUACAGUCCGACGAUCAUAGCUCAGAGAAUUUGAAUAUGGAGUCUGAAUAUGCUAUCUCUGAGAAAUCAGAAGCUUAGCCCUUAGCUCCCUGAAGACAGCUGGCAAGUCUGAACCUUCCAGCAAGUUGCGAAAGCACAACAGAGGAUUGAGCAUCA
B11: chr20:11926050:11926151:+|3pUTR|ENSG00000132640|msi1|total|mutant (ssRNA)
RNA: B3 RNA with U83C, A84C, U96C, A97C
B12: chr1:235448940:235449205:-|3pUTR|ENSG00000162885|unk|FALSE|unique (ssRNA)
RNA: GGGAGUUCUACAGUCCGACGAUCAAUAGAGAAUUCCAUUAAAACUAGUCUUAUGACAGAUAUUAACUGUGUUCAGAUUUUAUUAGGCUAGCUAGUUUCUUUCUAUUUAAUAUUUAAAUCUUAUCAUGAAAUGCAGUGAUGAGCCAACAGAGGAUUGAGCAUCA
B13: chr13:32776882:32776983:+|3pUTR|ENSG00000083642|unk|total|mutant (ssRNA)
RNA: GGGAGUUCUACAGUCCGACGAUCAAAGUGUUUUGAAUUGUGUCUUAAUCUCUCCAUAUUCAACUAUUCUUCAUUUACAACAACCGUGACACCAGUAAUUAUGAGAGGCUGUCAUAUAUCAAAGCAGCUCAGGUGGGAUCAACACAACAGAGGAUUGAGCAUCA
B14: chr14:95709946:95710881:-|three_prime_utr|ENSG00000100721|control|control|control (ssRNA)
RNA: GGGAGUUCUACAGUCCGACGAUCUCUGGGAGGAAUGGACAGACAGAGGAUGAGCUCUACCCAGGGCCUGCAGGACCUGCCUGUAGCCCACUCUGCUCGCCUUAGCACUACCACUCCUGCCAAGGAGGAUUCCAUUUGGCAGAGCAACAGAGGAUUGAGCAUCA
B15: chr5:138873012:138874556:-|CDS|ENSG00000146006|control|control|control (ssRNA)
RNA: GGGAGUUCUACAGUCCGACGAUCUUUAUUAUUUUUAUAGUGUUCAUCUCCAGGAAGUGCUGCCCUCCCACUUUAAGAAGAAUUAGGCAGUGCUCAAUGGUUCAGAACCACAGGCAGCUCCGAUCCCAAACACGACUCCAUAUGCAACAGAGGAUUGAGCAUCA
B16: chr5:72207278:72207408:+|3pUTR|ENSG00000131711|msi1_unk|total|mutant (ssRNA)
RNA: GGGAGUUCUACAGUCCGACGAUCAGAGAACAAUGACCUCAUUUUAUUUUCUAUGUCCGUUAUUUAUUUCAAAAUUAACAUUUCCGUUGAUUUUUGUCUGAUAAGUCUAUGUUUUGCACUGCUAACUAUGAUGAGGGUUUAAAACAACAGAGGAUUGAGCAUCA
B17: chr1:93866283:93869944:-|three_prime_utr|ENSG00000067334|control|control|control (ssRNA)
RNA: GGGAGUUCUACAGUCCGACGAUCUUUAUUUACUUAUUAAAGACGUUUGGAAAACUAACACCAUCAUCUAAAUUAAUUUACCAUAGACUGGCCCUGUUCAUACAGGAAUUUGUAUUUGGAAAAAGUUGAUUUGAGAAUCGAUUACAACAGAGGAUUGAGCAUCA
B18: chr16:30603633:30603734:-|3pUTR|ENSG00000156853|unk|total|mutant (ssRNA)
RNA: GGGAGUUCUACAGUCCGACGAUCGUUAAGUACCACAUUCUCCUCUAAACCUUGCCUACGACAUGUUUAAUACUUCAUCUACACCGCAGCCCUUCAGAUAAUCACAACCACUUUGCCCCCAAGUUUUCAGGUUAAGCCGCAUGACAACAGAGGAUUGAGCAUCA
B19: chr2:32224452:32224765:-|three_prime_utr|ENSG00000091106|control|control|control (ssRNA)
RNA: GGGAGUUCUACAGUCCGACGAUCUCGUGUGAGCAGUGAUGGAUGGCUUGCCUUCAUGGGUGUAUUUGAGAAUCUUAAGCAAUUAGUGUUUUUUGACUUUAGUACUAAAGAAUUUCUACCUGAUCCAGCAUUAGUCAGAAAACUCAACAGAGGAUUGAGCAUCA
B20: ENSG00000198589:be:win_6851|CDS|ENSG00000198589|bound_else_gene|NA|bound_elsewhere_windowed (ssRNA)
RNA: GGGAGUUCUACAGUCCGACGAUCAAGUUCCAAAGUUUCACUAUGGUACUCAUUACUCAACUGCAAGUUUUGUUCUUGCAUGGCUGCUAAGAAUAGAACCCUUUACAACUUAUUUCCUAAAUUUGCAAGGAGGCAAAUUUGAUCCAACAGAGGAUUGAGCAUCA
B21: chr9:15474029:15474130:-|CDS|ENSG00000164985|unk|FALSE|unique (ssRNA)
RNA: GGGAGUUCUACAGUCCGACGAUCAAGAAAAGAGCCGGAUAAAAAAGAGGGGAAGAAAGAAGUUGAAUCAAAAAGGAAAAAUUUAGCUAAAACAGGGGUUACUUCAACCUCCGAUUCUGAAGAAGAAGGAGAUGAUCAAGAAGGCAACAGAGGAUUGAGCAUCA
B22: chr12:57516587:57516808:-|three_prime_utr|ENSG00000175197|control|control|control (ssRNA)
RNA: GGGAGUUCUACAGUCCGACGAUCCCCCCACUUGGGCCACACUACCCACCUUUCCCAGAAGUGGCUACUGACUACCCUCUCACUAGUGCCAAUGAUGUGACCCUCAAUCCCACAUACGCAGGGGGAAGGCUUGGAGUAGACAAACAACAGAGGAUUGAGCAUCA

Positions count from the first letter of the chain named. The full ranking holds about 5,800 sequences; the median of “enrichment r” is about 0.54, and the highest 2% start at about 16. Shown is part of a subset that was picked to be rich in the highest values.

MSI1 full-length, sequence (Q61474 whole entry): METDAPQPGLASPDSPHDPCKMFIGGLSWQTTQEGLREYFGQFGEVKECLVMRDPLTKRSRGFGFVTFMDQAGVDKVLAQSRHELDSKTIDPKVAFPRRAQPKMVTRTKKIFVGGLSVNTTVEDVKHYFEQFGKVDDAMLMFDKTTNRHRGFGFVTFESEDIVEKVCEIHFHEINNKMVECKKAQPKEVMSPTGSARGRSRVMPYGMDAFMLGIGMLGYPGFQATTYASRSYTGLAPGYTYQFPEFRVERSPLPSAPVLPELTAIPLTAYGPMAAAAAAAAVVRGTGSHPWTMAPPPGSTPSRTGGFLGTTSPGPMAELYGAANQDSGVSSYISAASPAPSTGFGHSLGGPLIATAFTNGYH

This experiment concerns the target MSI1 full-length (mouse, UniProt Q61474 1-362). Put plainly: nsRBNS (natural sequence RNA bind-n-seq); RBNS binding buffer (assumed for nsRBNS): 25 mM Tris pH 7.5, 150 mM KCl, 3 mM MgCl2, 0.01% Triton X-100, 500 ug/ml BSA, 20 U/ml SUPERase-In, 4 C; UNK is unkempt and MSI1 is Musashi-1; names of the RNAs are library labels; protein concentration not given here; high values mean tight binding.
B1 came in with a binding signal of 1.31 enrichment R.

Regarding B2, the binding signal is 0.29 enrichment R.

Molecule B3 registered a binding signal of 1.07 enrichment R.

B4 had a binding signal of 39.5 enrichment R.

Molecule B5 displayed a binding signal of 27.9 enrichment R.

For B6, the binding signal came to 0.51 enrichment R.

B7 had a binding signal of 0.225 enrichment R.

B8 displayed a binding signal of 23.2 enrichment R.

Molecule B9 had a binding signal of 0.376 enrichment R.

The molecule B10 registered a binding signal of 16.9 enrichment R.

With B11, the binding signal was found to be 0.37 enrichment R.

For B12, the binding signal amounted to 13.3 enrichment R.

B13 came in with a binding signal of 0.958 enrichment R.

B14 displayed a binding signal of 0.347 enrichment R.

As for B15, the binding signal is 1.88 enrichment R.

As for B16, the binding signal was found to be 0.411 enrichment R.

As to B17, the binding signal stood at 0.451 enrichment R.

As to B18, the binding signal is 1.38 enrichment R.

Turning to B19, the binding signal stood at 3.3 enrichment R.

As for B20, the binding signal worked out at 0.297 enrichment R.

B21 registered a binding signal of 0.83 enrichment R.

In turn, B22 gave a binding signal of 0.549 enrichment R.
